From PubChem BioAssay (NCI)
This is part of a sample that, as a whole, favours compounds with a hit. Of some 83,000 tested, about 20% had one in any assay.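 Compound tested at a single concentration for 48 hours in 96-well plates; a percent growth value below 10 was scored as active.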 Active and inactive are the calls of the source.

Key:
Assay in all cases: NCI-60 one-dose screen, 48 h (100 = growth as untreated, 0 = no growth, -100 = all killed)
Conditions in all cases: 10 µM unless noted
SR leukemia = tested on: SR leukemia
RPMI-8226 leukemia = tested on: RPMI-8226 leukemia
OVCAR-8 ovarian = tested on: OVCAR-8 ovarian
OVCAR-5 ovarian = tested on: OVCAR-5 ovarian
OVCAR-4 ovarian = tested on: OVCAR-4 ovarian
SK-OV-3 ovarian = tested on: SK-OV-3 ovarian
IGROV1 ovarian = tested on: IGROV1 ovarian
OVCAR-3 ovarian = tested on: OVCAR-3 ovarian
HS 578T breast = tested on: HS 578T breast
NCI/ADR-RES ovarian = tested on: NCI/ADR-RES ovarian
T-47D breast = tested on: T-47D breast
BT-549 breast = tested on: BT-549 breast
MDA-MB-435 melanoma = tested on: MDA-MB-435 melanoma
SW-620 colon = tested on: SW-620 colon
MCF7 breast = tested on: MCF7 breast
HCT-116 colon = tested on: HCT-116 colon
HCC-2998 colon = tested on: HCC-2998 colon
KM12 colon = tested on: KM12 colon

Measured: growth

CN1C(=O)NC(Cc2c[nH]c3c(Cl)cccc23)C1=O (stereo unspecified)
inactive: SR leukemia 101% | RPMI-8226 leukemia 119% | OVCAR-8 ovarian 112% | OVCAR-5 ovarian 102% | OVCAR-4 ovarian 101% | SK-OV-3 ovarian 113% | IGROV1 ovarian 108% | OVCAR-3 ovarian 90.8% | HS 578T breast 103% | NCI/ADR-RES ovarian 100% | T-47D breast 111% | BT-549 breast 118% | MDA-MB-435 melanoma 114% | SW-620 colon 112% | MCF7 breast 96.2% | HCT-116 colon 108% | HCC-2998 colon 97.5% | KM12 colon 96.6%

C=C1C(=O)O[C@H]2[C@H]1CC/C(COC(=O)NCc1cccc(OC)c1)=C\CC[C@@]1(C)O[C@@H]21
inactive: OVCAR-8 ovarian 46.1% | OVCAR-5 ovarian 66.6% | OVCAR-4 ovarian 49% | SK-OV-3 ovarian 71.6% | IGROV1 ovarian 32.8% | HS 578T breast 75.7% | NCI/ADR-RES ovarian 57.3% | T-47D breast 11.9% | BT-549 breast 16.6% | MDA-MB-435 melanoma 45.5% | HCC-2998 colon 81.6% | KM12 colon 88%
active: SR leukemia 8.59% | RPMI-8226 leukemia -23.1% | OVCAR-3 ovarian -7.55% | SW-620 colon -35.4% | MCF7 breast 8.22% | HCT-116 colon -70.9%

NS(=O)(=O)c1ccc(CCn2c(SCC(=O)N/N=C/c3cc4ccccc4[nH]3)nc3ccccc3c2=O)cc1
inactive: SR leukemia 26.4% | RPMI-8226 leukemia 24.4% | OVCAR-8 ovarian 40.5% | OVCAR-5 ovarian 113% | OVCAR-4 ovarian 68.7% | SK-OV-3 ovarian 95.4% | IGROV1 ovarian 65.4% | OVCAR-3 ovarian 68.6% | HS 578T breast 64.6% | NCI/ADR-RES ovarian 99.8% | T-47D breast 45.2% | BT-549 breast 74.3% | MDA-MB-435 melanoma 45.9% | SW-620 colon 71.9% | MCF7 breast 37.7% | HCT-116 colon 29.6% | HCC-2998 colon 88% | KM12 colon 50%

COc1ccc(C(=O)C(CN(C)C)c2ccc(OC)cc2)cc1 (stereo unspecified)
inactive: OVCAR-8 ovarian 42.2% | OVCAR-5 ovarian 94.8% | OVCAR-4 ovarian 73.1% | SK-OV-3 ovarian 98.8% | IGROV1 ovarian 86.9% | HS 578T breast 92.2% | NCI/ADR-RES ovarian 67.3% | T-47D breast 56.7% | MDA-MB-435 melanoma 43.8% | SW-620 colon 11.9% | MCF7 breast 18.5% | HCT-116 colon 14.7% | HCC-2998 colon 117% | KM12 colon 78%
active: SR leukemia 0.837% | RPMI-8226 leukemia 1.35% | OVCAR-3 ovarian -4.36% | BT-549 breast 2.74%

O=C1SCN(Cc2ccccc2)CN1Cc1ccccc1
active: SR leukemia 8.82%
inactive: RPMI-8226 leukemia 43.7% | OVCAR-8 ovarian 90.7% | OVCAR-5 ovarian 105% | OVCAR-4 ovarian 109% | SK-OV-3 ovarian 107% | IGROV1 ovarian 97.2% | OVCAR-3 ovarian 105% | HS 578T breast 95.5% | NCI/ADR-RES ovarian 100% | T-47D breast 52.2% | BT-549 breast 131% | MDA-MB-435 melanoma 73.3% | SW-620 colon 34.3% | MCF7 breast 22.1% | HCT-116 colon 70.5% | HCC-2998 colon 115% | KM12 colon 32.4%

CC(=O)O[C@H]1CC[C@]2(C)[C@H]3CC=C4[C@@H]5CC(C)(C)CC[C@]5(C(=O)OCC(COC(=O)C(Cl)Cl)(COC(=O)C(Cl)Cl)NC(=O)C(Cl)Cl)CC[C@@]4(C)[C@]3(C)CC[C@H]2C1(C)C
inactive: SR leukemia 60.3% | RPMI-8226 leukemia 33.5% | OVCAR-8 ovarian 68.5% | OVCAR-5 ovarian 86.1% | OVCAR-4 ovarian 67.6% | SK-OV-3 ovarian 86.1% | IGROV1 ovarian 89.5% | OVCAR-3 ovarian 67% | HS 578T breast 83.9% | NCI/ADR-RES ovarian 78% | T-47D breast 32.7% | BT-549 breast 75.2% | MDA-MB-435 melanoma 78.6% | SW-620 colon 79.4% | MCF7 breast 41.9% | HCT-116 colon 26.7% | HCC-2998 colon 86.9% | KM12 colon 52.2%

CN1CCC2(CC1)N=C(SCC(=O)Nc1cnc3ccccc3c1)C(c1ccc(Br)cc1)=N2
inactive: OVCAR-8 ovarian 19.9% | OVCAR-5 ovarian 67.7% | OVCAR-4 ovarian 65.8% | SK-OV-3 ovarian 54.9% | IGROV1 ovarian 16.2% | OVCAR-3 ovarian 35.4% | HS 578T breast 24% | NCI/ADR-RES ovarian 29.6% | T-47D breast 10.5% | BT-549 breast 59.4% | KM12 colon 41.6%
active: SR leukemia -27% | RPMI-8226 leukemia -7.88% | MDA-MB-435 melanoma 1.84% | SW-620 colon -6.58% | MCF7 breast -42.7% | HCT-116 colon -90.7% | HCC-2998 colon -51.3%

C=C1C[C@@]2(C)C(CC[C@]3(C)C2CC=C2C4CC(C)(C)C[C@@H](OC(=O)/C(C)=C\C)[C@]4(C(=O)O)CC[C@]23C)C(C)(C)C1=O (stereo partly specified)
inactive: OVCAR-8 ovarian 15% | OVCAR-4 ovarian 39.4% | SK-OV-3 ovarian 86.2% | HS 578T breast 51.3%
active: SR leukemia -0.663% | RPMI-8226 leukemia -15.6% | OVCAR-5 ovarian 7.88% | IGROV1 ovarian 1.07% | OVCAR-3 ovarian -16.8% | NCI/ADR-RES ovarian 9.03% | T-47D breast -11.3% | BT-549 breast -19.7% | MDA-MB-435 melanoma -12.4% | SW-620 colon -29.1% | MCF7 breast 8.17% | HCT-116 colon -78.5% | HCC-2998 colon -79.9% | KM12 colon 3.05%

Clc1cccc(CNc2c3ccccc3nc3ccccc23)c1
active: SR leukemia -3.9% | RPMI-8226 leukemia -23.5% | MCF7 breast 0.909% | HCT-116 colon 8.69% | HCC-2998 colon -53.6%
inactive: OVCAR-8 ovarian 31.1% | OVCAR-5 ovarian 32.4% | OVCAR-4 ovarian 18.8% | SK-OV-3 ovarian 63.9% | IGROV1 ovarian 16.5% | OVCAR-3 ovarian 57.7% | HS 578T breast 53.7% | NCI/ADR-RES ovarian 26.3% | T-47D breast 40.9% | BT-549 breast 59.1% | MDA-MB-435 melanoma 46.6% | SW-620 colon 12% | KM12 colon 40.8%

CN(C)CCCn1c(=O)c2cc([N+](=O)[O-])ccc2c2cnc3[nH]ccc3c21
inactive: RPMI-8226 leukemia 45.4% | OVCAR-8 ovarian 35.1% | OVCAR-5 ovarian 73.1% | OVCAR-4 ovarian 61% | SK-OV-3 ovarian 63.8% | IGROV1 ovarian 54.9% | OVCAR-3 ovarian 68.2% | HS 578T breast 75.3% | NCI/ADR-RES ovarian 51.7% | T-47D breast 86.5% | BT-549 breast 68.7% | MDA-MB-435 melanoma 67.7% | SW-620 colon 33.1% | HCT-116 colon 12.4% | HCC-2998 colon 60% | KM12 colon 47.9%
active: SR leukemia -27.6% | MCF7 breast -12%

N=C(N)c1ccc(-c2ccc(-c3ccco3)o2)cc1F
inactive: OVCAR-8 ovarian 45% | OVCAR-5 ovarian 17.8% | OVCAR-4 ovarian 42% | SK-OV-3 ovarian 40.1% | IGROV1 ovarian 11.9% | OVCAR-3 ovarian 54.1% | HS 578T breast 48.8% | NCI/ADR-RES ovarian 45.2% | BT-549 breast 25%
active: SR leukemia -9.28% | RPMI-8226 leukemia -23.2% | T-47D breast -27.8% | MDA-MB-435 melanoma -59.1% | SW-620 colon -11.3% | MCF7 breast -13.7% | HCT-116 colon -21.2% | HCC-2998 colon -74.7% | KM12 colon 4.94%

C=C1C(=O)O[C@H]2[C@H]1CC/C(COC(=O)N[C@@H](Cc1c[nH]c3ccccc13)C(=O)OC)=C\CC[C@@]1(C)O[C@@H]21
inactive: OVCAR-8 ovarian 37.1% | OVCAR-5 ovarian 66% | OVCAR-4 ovarian 72.2% | SK-OV-3 ovarian 78.8% | HS 578T breast 77.8% | NCI/ADR-RES ovarian 88.2% | BT-549 breast 45.3% | MDA-MB-435 melanoma 49.1% | MCF7 breast 11.7% | HCC-2998 colon 82.4% | KM12 colon 74.6%
active: SR leukemia 3.24% | RPMI-8226 leukemia -14.2% | IGROV1 ovarian 0.0104% | OVCAR-3 ovarian -40.3% | T-47D breast -16.9% | SW-620 colon -6.63% | HCT-116 colon -78%

COc1ccccc1CNCCCN1C(=O)c2ccc3c4c(ccc(c24)C1=O)C(=O)N(CCCCNCCCN)C3=O
inactive: SR leukemia 11.3% | RPMI-8226 leukemia 10.6% | OVCAR-5 ovarian 69.8% | SK-OV-3 ovarian 56.9% | HS 578T breast 31.5% | NCI/ADR-RES ovarian 72.6% | BT-549 breast 58% | KM12 colon 10.7%
active: OVCAR-8 ovarian -16% | OVCAR-4 ovarian -90.4% | IGROV1 ovarian -25% | OVCAR-3 ovarian -30.4% | T-47D breast -45.4% | MDA-MB-435 melanoma -70% | SW-620 colon -25% | MCF7 breast -41.7% | HCT-116 colon -11% | HCC-2998 colon -6.41%

CNC1=C([N+](=O)[O-])C(c2ccccc2O)C(C#N)=C(c2cccs2)O1 (stereo unspecified)
inactive: SR leukemia 48.6% | RPMI-8226 leukemia 100% | OVCAR-8 ovarian 94.2% | OVCAR-5 ovarian 104% | OVCAR-4 ovarian 82.4% | SK-OV-3 ovarian 94.5% | IGROV1 ovarian 90.3% | OVCAR-3 ovarian 92% | HS 578T breast 92.3% | NCI/ADR-RES ovarian 102% | T-47D breast 81.7% | BT-549 breast 100% | MDA-MB-435 melanoma 97.8% | SW-620 colon 99.9% | MCF7 breast 92.3% | HCT-116 colon 98.7% | HCC-2998 colon 114% | KM12 colon 99.8%

CCOCCNc1ccc(S(=O)(=O)c2ccc(N)cc2)cc1N
inactive: SR leukemia 115% | RPMI-8226 leukemia 92.9% | OVCAR-8 ovarian 98.7% | OVCAR-5 ovarian 103% | OVCAR-4 ovarian 100% | SK-OV-3 ovarian 105% | IGROV1 ovarian 114% | OVCAR-3 ovarian 100% | HS 578T breast 99% | NCI/ADR-RES ovarian 100% | T-47D breast 99.8% | BT-549 breast 107% | MDA-MB-435 melanoma 105% | SW-620 colon 102% | MCF7 breast 113% | HCT-116 colon 102% | HCC-2998 colon 101% | KM12 colon 99.3%

c1ccc(-c2ccc(-c3ccccc3)[nH]2)cc1
inactive: SR leukemia 96.1% | RPMI-8226 leukemia 79.7% | OVCAR-8 ovarian 101% | OVCAR-5 ovarian 104% | OVCAR-4 ovarian 75.8% | SK-OV-3 ovarian 107% | IGROV1 ovarian 85.8% | OVCAR-3 ovarian 106% | HS 578T breast 100% | NCI/ADR-RES ovarian 96.4% | T-47D breast 89.6% | BT-549 breast 99.8% | MDA-MB-435 melanoma 97.9% | SW-620 colon 105% | MCF7 breast 85.9% | HCT-116 colon 92.7% | HCC-2998 colon 99.9% | KM12 colon 97%

CC1OC(n2c3ccccc3c3c4c(c5c6ccccc6[nH]c5c32)C(=O)N(CCN2CCOCC2)C4=O)CC(O)C1O (stereo unspecified)
active: SK-OV-3 ovarian 6.84%
inactive: SR leukemia 10.7% | RPMI-8226 leukemia 27.8% | OVCAR-8 ovarian 32.4% | OVCAR-5 ovarian 61.7% | OVCAR-4 ovarian 46.5% | IGROV1 ovarian 48.3% | OVCAR-3 ovarian 48.2% | HS 578T breast 63.6% | NCI/ADR-RES ovarian 26.4% | T-47D breast 11% | BT-549 breast 36.9% | MDA-MB-435 melanoma 41.5% | SW-620 colon 27.8% | MCF7 breast 13.3% | HCT-116 colon 24.3% | HCC-2998 colon 30% | KM12 colon 30.7%
